Measured values: PubChem BioAssay (NCI)
The panel holds about 83,000 compounds, 20% with a hit somewhere; the sample as a whole holds those more often.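 Method: cells in 96-well plates; compound added at one concentration; 48 h incubation; percent growth measured; values under 10 scored active.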 A number with no mark means an inactive call. Calls of active or inactive are those of the source.

Columns and labels:
Test in all cases: NCI-60 one-dose screen, 48 h (100 = growth as untreated, 0 = no growth, -100 = all killed)
Conditions in all cases: 10 µM unless noted
NCI-H23 lung = system: NCI-H23 lung
NCI-H226 lung = system: NCI-H226 lung
NCI-H322M lung = system: NCI-H322M lung
HOP-62 NSCLC = system: HOP-62 NSCLC
NCI-H460 lung = system: NCI-H460 lung
HOP-92 NSCLC = system: HOP-92 NSCLC
NCI-H522 lung = system: NCI-H522 lung
A549/ATCC NSCLC = system: A549/ATCC NSCLC
786-0 renal = system: 786-0 renal
COLO 205 colon = system: COLO 205 colon

Structure (SMILES)	growth (NCI-H23 lung)	growth (NCI-H226 lung)	growth (NCI-H322M lung)	growth (HOP-62 NSCLC)	growth (NCI-H460 lung)	growth (HOP-92 NSCLC)	growth (NCI-H522 lung)	growth (A549/ATCC NSCLC)	growth (786-0 renal)	growth (COLO 205 colon)
Cc1nccc2c3ccc(OCc4cn(-c5ccc(Br)cc5)nn4)cc3n(CCCc3ccccc3)c12	51.2%	91%	91.1%	110%	33.4%	99.7%	84.9%	12.2%	-71.4% (active)	40.7%
O=C(Nc1cccc(-n2ccc3c(NC(=O)c4ccccc4)nccc32)c1)Nc1ccc(Cl)c(C(F)(F)F)c1	13%	21.7%	39.5%	33.4%	-0.783% (active)	2.86% (active)	-51.5% (active)	9.59% (active)	-14.8% (active)	-51.6% (active)
Nc1nc2ccc(CNc3ccc(C(=O)NC(CC(=O)O)C(=O)O)cc3)cc2c(=O)[nH]1 (stereo not given)	31.7%	57.4%	55.7%	26.5%	24.4%	64.1%	-0.0288% (active)	11%	7.57% (active)	85.4%
C=CC(C)(O)CCC1C(=C)CCC2C(C)(C)CCCC12C (stereo not given)	94.2%	105%	98.3%	102%	112%	126%	72.4%	77.5%	99.6%	123%
C[C@]12O[C@H]1[C@H](O)c1c(cc(O)c3c1C(=O)c1cccc(O)c1-3)C2=O	99%	85.7%	102%	96.5%	99.1%	101%	87.8%	92.9%	104%	106%
Cc1ncc(CO)c(C(=O)O)c1O	98.6%	102%	80.9%	104%	105%	106%	79.8%	110%	97.5%	112%
COc1ccc(-c2ccc(NC(=O)Nc3ccc(Cl)c(C(F)(F)F)c3)c(C)n2)cc1	30.9%	65.2%	71.4%	62.1%	30.9%	27%	24.8%	38.7%	56.1%	80.1%
Cc1ccc(-c2nc3c(N=Nc4ccc(S(N)(=O)=O)cc4)c(N)nn3c(N)c2C#N)cc1	43.9%	65%	66.1%	42.6%	27.9%	19.6%	28.7%	63.1%	64.5%	14.5%
CN(C)c1ccc(/C=N/N=C(N)N)cc1	81.2%	82.2%	99.4%	75.3%	83.2%	73.6%	66.7%	70.7%	103%	54.7%
CCn1c(SC)nnc1-c1cc2c([nH]c3ccccc32)c(-c2cccc(O)c2)n1	39.8%	51.3%	50.1%	18.3%	9.54% (active)	-1.11% (active)	5.8% (active)	26.5%	1.6% (active)	87.7%
CN1C(=O)C2(NN=C(c3cccc4ccccc34)S2)c2ccccc21 (stereo not given)	50.4%	46.1%	44.4%	13.9%	14.6%	-1.68% (active)	41.1%	9.72% (active)	33.5%	23.5%
CCCCOc1nc2ccc(Cl)cc2cc1/C=C/C(=O)/C=C/c1ccc(Cl)cc1	79.8%	92.9%	95.7%	101%	103%	87.1%	74.8%	84.4%	94.1%	62%
Cc1c(F)cccc1NC(=O)c1sc2nc3c(cc2c1N)CCCCC3	79.6%	56.8%	85.8%	50.3%	56.7%	70.5%	20%	73.9%	75.7%	74.2%
COc1cc(NC(C)CCCN2C(=O)c3ccccc3C2=O)c2nccc(C)c2c1OC (stereo not given)	90.1%	94.1%	102%	103%	108%	60.1%	75.2%	93.9%	94.2%	131%
CCOC(=O)CSc1nnc(-c2cc3c([nH]c4ccccc43)c(-c3cccc(O)c3)n2)n1-c1ccc(C)cc1	97%	100%	95.2%	88.3%	103%	48.9%	47.1%	98.5%	88.7%	95.1%
N#CC(C#N)=C(C#N)c1c[nH]c2ccccc12	87.4%	78.4%	110%	81.2%	92.8%	41.2%	57.4%	80.4%	82.4%	73.8%
Cc1cc(-c2ccccc2)nc2ccccc12	90.4%	90.2%	103%	79.8%	103%	95.7%	90.5%	90.2%	109%	96.5%
CNCCCOc1c(Br)cc(CCNC(=O)/C(Cc2ccc(OC)c(Br)c2)=N/O)cc1Br	62.7%	77.3%	70.3%	67.5%	15.8%	40.9%	29.3%	49.7%	40.6%	-58.6% (active)
Cc1cc(Nc2ccc(Cl)c(Cl)c2)nc(N)n1	89.5%	92%	110%	98.3%	94.3%	97.7%	78.3%	71.8%	78.9%	107%
C=C1C(=O)O[C@H]2[C@H]1CC/C(COC(=O)c1ccc(Cl)nc1)=C\CC[C@@]1(C)O[C@@H]21	47.5%	-9.06% (active)	68.4%	57.1%	56.1%	-40.1% (active)	-83.7% (active)	39.7%	9.88% (active)	-73.3% (active)
Nc1n[nH]c2cccc(C#Cc3cccc(NC(=O)c4cccc(C(F)(F)F)c4)c3)c12	39.5%	44%	46.5%	28.3%	40.3%	-4.2% (active)	41.2%	43.4%	23.1%	16.5%
N#Cc1c(N)nc(Cl)c(C#N)c1C(=O)c1ccccc1	67%	87.9%	96.5%	69.4%	61.5%	74.2%	39.1%	70.9%	37.8%	61.6%
Cc1cn(C2CC(F)C(CO)O2)c(=O)[nH]c1=O (stereo not given)	90.3%	95.9%	85.9%	88.4%	51.8%	69%	86%	84.7%	87.3%	116%
O=C(N/N=C/c1ccccc1O)c1ccccc1O	37.5%	67%	32.6%	42.1%	13.2%	56.5%	6.88% (active)	45.4%	25.8%	55.5%
C=C1C(=O)O[C@H]2[C@H]1CC/C(COC(=O)OC/C1=C/CC[C@@]3(C)O[C@H]3[C@H]3OC(=O)[C@@H](CN(C)C)[C@@H]3CC1)=C\CC[C@@]1(C)O[C@@H]21	47.6%	-49.6% (active)	88%	89.2%	80.1%	-51.8% (active)	-48.5% (active)	73.4%	-49.7% (active)	-43.2% (active)
CC1CCC(C(C)C)C(NN)C1 (stereo not given)	106%	88%	91.2%	96%	108%	110%	70.9%	80.6%	98.8%	103%
CC1(C)N=C(N)N=C(N)N1c1cccc(CCCCc2ccccc2)c1	10.8%	25.9%	21.6%	-23.5% (active)	0.878% (active)	-30.8% (active)	-42.1% (active)	-6.95% (active)	-48.4% (active)	-84.7% (active)
